# What was measured:
# Assay in all cases: PBM binding z-score (relative to random genomic background probes); higher = stronger binding; sequences stand for … in GC…GCGATTGACAGCGTAGAATGAAGG
# [1] = system: FXR:RXRa (NR concentration 270 nM, RXRa partner concentration 90 nM)
# Procedure, shortened: (§1)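 Binding z-scores were set against random background probes. The data came from custom Agilent 4×180K protein-binding microarrays carrying double-stranded probes with 34-nt variable regions, incubated 1 h with ligand-free nuclear receptor dimers. Partner-specific antibodies detected binding, and scanned fluorescence was regression-normalized.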
# [2] = system: LXRa:RXRa (NR concentration 270 nM, RXRa partner concentration 90 nM)
# Procedure, shortened: as §1
# [3] = system: LXRa homodimer (NR concentration 270 nM)
# Procedure, shortened: as §1
# [4] = system: LXRb:RXRa (NR concentration 270 nM, RXRa partner concentration 90 nM)
# Procedure, shortened: as §1
# [5] = system: LXRb homodimer (NR concentration 270 nM)
# Procedure, shortened: as §1
# [6] = system: PPARa:RXRa (NR concentration 270 nM, RXRa partner concentration 90 nM)
# Procedure, shortened: as §1
# [7] = system: PPARg:RXRa (NR concentration 180 nM, RXRa partner concentration 90 nM)
# Procedure, shortened: as §1
# [8] = system: PPARg:RXRa 270nM:90nM, anti-RXR (NR concentration 270 nM, RXRa partner concentration 90 nM)
# Procedure, shortened: as §1
# [9] = system: PPARg:RXRa 30nM:10nM, anti-RXR (NR concentration 30 nM, RXRa partner concentration 10 nM)
# Procedure, shortened: as §1
# [10] = system: PPARg:RXRa 90nM:30nM, anti-RXR (NR concentration 90 nM, RXRa partner concentration 30 nM)
# Procedure, shortened: as §1
# [11] = system: PPARg:RXRa DBDmut IVT, anti-RXR (DBD mutation: RXRa K156A/R161A, NR concentration 270 nM, RXRa partner concentration 90 nM)
# Procedure, shortened: as §1
# [12] = system: PPARg:RXRa IVT, anti-PPARg (NR concentration 270 nM, RXRa partner concentration 90 nM)
# Procedure, shortened: as §1
# [13] = system: PPARg DBDmut:RXRa IVT, anti-PPARg (DBD mutation: PPARg1 K132A/R137A, NR concentration 270 nM, RXRa partner concentration 90 nM)
# Procedure, shortened: as §1
# [14] = system: PPARg DBDmut IVT, anti-PPARg (DBD mutation: PPARg1 K132A/R137A, NR concentration 270 nM)
# Procedure, shortened: as §1
# [15] = system: PPARg homodimer (NR concentration 180 nM)
# Procedure, shortened: as §1
# [16] = system: PXR:RXRa (NR concentration 270 nM, RXRa partner concentration 90 nM)
# Procedure, shortened: as §1
# [17] = system: PXR homodimer (NR concentration 270 nM)
# Procedure, shortened: as §1
# [18] = system: RARa:RXR (NR concentration 270 nM, RXRa partner concentration 90 nM)
# Procedure, shortened: as §1
# [19] = system: RARa homodimer (NR concentration 270 nM)
# Procedure, shortened: as §1
# [20] = system: RARb:RXRa (NR concentration 270 nM, RXRa partner concentration 90 nM)
# Procedure, shortened: as §1
Sequence,PBM binding z-score [1],PBM binding z-score [2],PBM binding z-score [3],PBM binding z-score [4],PBM binding z-score [5],PBM binding z-score [6],PBM binding z-score [7],PBM binding z-score [8],PBM binding z-score [9],PBM binding z-score [10],PBM binding z-score [11],PBM binding z-score [12],PBM binding z-score [13],PBM binding z-score [14],PBM binding z-score [15],PBM binding z-score [16],PBM binding z-score [17],PBM binding z-score [18],PBM binding z-score [19],PBM binding z-score [20]
ACTACAGGGTCACTAGGCCAGAGTAGGTACGAAT,6.17,3.51,-0.237,3.18,0.0917,5.65,7.54,5.96,2.62,5.05,3.3,5.46,1.45,0.752,2.24,2.67,0.0574,3.53,0.377,4.19
TCTGCTAGGTCAGTCGGTCAGCTAACGAGCTGCC,1.18,0.763,-0.313,0.432,0.0608,1.92,1.25,2.34,1.11,1.44,3.05,3.83,-0.327,-0.109,0.456,-0.00116,-1.21,0.436,-1.08,3.6
ATCGAAAGGTCGTGAGGTGATTATACAGAAAGGC,5.04,4.01,0.374,3.36,0.471,4.92,4.09,4.21,1.66,2.92,0.336,1.93,1.12,1.16,1.42,3.14,0.165,3.89,0.608,4.08
ATATGTAGGTTACATCCGGGTCATTTAGGCTATG,2,4.62,1.8,3.3,0.865,4.68,6.01,5.23,2.64,4.38,7.42,7.5,4.18,3.77,3.45,3.45,1.06,3.55,0.824,2.16
CCTACTGGGCCATCAGGTCCTTGATATCAACGTT,-0.312,-0.421,-0.282,-0.452,-0.521,0.449,0.742,1.4,-0.0903,0.582,3.89,3.63,0.113,-0.684,0.311,-0.471,-0.404,-0.307,0.115,0.33
AGAACGAGGTTACCAAAGATCAGGGAAACGCTTG,1.56,5.74,-0.119,2.92,-0.342,3.07,2.21,1.99,0.478,1.55,2.75,2.7,0.297,0.837,0.438,1.41,-0.605,1.66,-0.278,2.02
AGAATGAGGGTATACGTAGATCAGGGAAGAAAGT,0.101,0.0157,-0.0552,-0.0551,-0.229,0.333,0.755,0.72,0.337,0.51,2.6,0.629,0.622,0.525,0.231,0.14,0.655,0.0305,-0.0376,0.267
TCGAGTAGGTTACCAATGGGGCATTCGGCTTTCT,-0.107,1.22,-0.464,0.357,-0.96,0.808,0.00688,0.931,0.855,0.717,3.25,2.7,-1.22,-1.07,0.209,-0.187,-0.566,0.111,-1.05,0.768
CCTACTGGGCCTAGGTCATTGATCAGTCAAAGCA,0.983,1.42,0.403,1.31,-0.469,1.77,0.62,1.47,-0.181,1.03,-0.391,1.13,-1.99,-1.42,1.21,0.949,-0.0903,1.57,-0.574,1.94
CCTACTGGGCCAAGATCATTGATCAGTCAAAGCA,-0.667,-0.791,-0.405,-0.59,-1.07,0.131,0.378,0.483,-0.171,0.221,3.49,2.81,-0.235,-0.518,-0.385,-0.498,-0.795,-0.319,-0.424,-0.341
TCATATAGGTAAAAGGTGAAGGTCGGTGTGGTAA,1.92,1.85,0.375,2.08,0.359,5.23,9.08,8.43,8.12,8.44,5.58,5.14,1.14,0.439,1.92,2.15,1.34,3.07,1.51,2.28
CCTAGTTGGTCAAGATCACACACGCTATAGGTAC,0.117,0.306,0.456,0.468,0.508,0.119,1.18,0.452,0.398,0.0188,1.36,1.04,0.47,1.08,1.14,0.0789,0.685,-0.0472,1.56,1.03
GGAACGAGGGCATTCGAGTAGATAGCATGGCGAT,0.816,0.394,-0.428,0.0953,-0.937,1.33,1.11,0.886,-0.0142,0.304,2.87,2.05,-0.011,-0.669,-0.256,0.557,-0.0789,0.335,-0.251,1.56
TCTGCTAGGTCAACGATGGTGAGCTAATCTGCTA,2.96,1.8,-0.337,1.15,-0.262,2.95,2.17,3.07,1.74,2.39,4.06,4.11,0.101,-0.356,0.2,0.739,-1.18,1.68,-1.07,3.98
CGAACTAGGTCAGAACAGGCCAGTGAAGGATGAT,1.1,0.652,-0.282,0.231,-0.675,3.02,4.88,4.38,1.91,3.5,6.91,7.16,0.994,-0.348,1.63,0.505,-0.233,1.18,-0.387,2.97

# Source: the supplement of paper PMC6555819
